# In PubChem BioAssay (EPA / NIEHS):
# Values joined by “and” are separate entries in the source; they are usually repeats but may differ in a detail not shown here. Identical values can stand only once. A structure can be active in one record and inactive in another. Active and inactive are the calls of the source. The calls were made as follows: active = hit-call score of the fitted dose curve at least 0.9, where 1 is the maximum; inactive = score below 0.9.
# Read-out: Macrophage colony-stimulating factor (MCSF), CSF1 (gene 1435)
# Assay: BSK_LPS_MCSF: BioMAP Diversity Plus: LPS Assay for Macrophage colony-stimulating factor (MCSF) Biomarker Activity (AID 2283083)
# Details: primary human HUVEC with PBMC; actives raise or lower the signal
# Experimental: BSK_LPS is a cell-based, multiplexed-readout assay that uses umbilical vein endothelium and peripheral blood mononuclear cells, a human vascular primary cell co-culture, with measurements taken at 24 hours after chemical dosing in a 96-well plate.BSK_LPS_MCSF is an assay component measured in the BSK_LPS assay. It measures M-CSF antibody related to regulation of gene expression using ELISA technology.Data from the assay component BSK_LPS_MCSF was analyzed into 1 assay endpoint. This assay endpoint, BSK_LPS_MCSF, was analyzed with bidirectional fitting relative to DMSO as the negative control and baseline of activity. Using a type of binding reporter, gain or loss-of-signal activity can be used to understand changes in the signaling as they relate to the gene CSF1. Furthermore, this assay endpoint can be referred to as a primary readout, because this assay has produced multiple assay endpoints where this one serves a signaling function. To generalize the intended target to other relatable targets, this assay endpoint is annotated to the cytokine intended target family, where the subfamily is colony stimulating factor.
# The levels of cell surface (or secreted, indicated by the prefix "s") biomarker endpoints were measured by ELISA. Overt cytotoxicity to cells in confluent adherent cultures (all systems other than the BT system) was assessed by measuring total protein levels using sulforhodamine B (SRB) staining in parallel cultures at the time of biomarker measurements, indicated as SRB endpoints. For proliferation assays for adherent cell types, individual cell types are cultured at sub-confluence and relative cell numbers quantified by SRB staining at time points optimized for each system (48 h: 3C and CASM3C systems; 72 h: BT and HDF3CGF systems; 96 h: SAg system). SRB was performed by staining cells with 0.1% SRB after fixation with 10% TCA and reading wells at 560 nm.Viability and proliferation of PBMC (T cells) was quantified by Alamar Blue reduction for the SAg and BT systems. For PBMC viability (referred to as PBMC Cytotoxicity within the assay endpoint names), cells were plated (75,000/well in a 96-well plate) and then chemical samples added for 1 h before addition of activators, SEB and TSST-1 (20 ng/mL final concentration each). Cells were incubated for 90 h. Then, Alamar Blue (20 uL/well) (Invitrogen, Cat DAL1100) was added for 6 h, and the plates were read with a fluorescence microplate reader at 546/580 nm (excitation/emission). For PBMC proliferation, cells were plated and activated as above but incubated for only 16 h prior to addition of Alamar Blue. Plates were read after 6 h.
Structure (SMILES),outcome,AC50
O=C(C(=O)c1ccccc1)c1ccccc1,inactive,
Cc1cccnc1,inactive,
OC(C(F)(F)F)(C(F)(F)F)C(O)(C(F)(F)F)C(F)(F)F,,22 µM (active) and 21.7 µM (active)
CCCCCCCCCCC1CO1 (stereo not drawn),,31.6 µM (active)
Oc1cccc2ccccc12,inactive,
Cc1c(C(N)=O)cc([N+](=O)[O-])cc1[N+](=O)[O-],inactive,
CN(C)Cc1cc(C(C)(C)C)c(O)c(C(C)(C)C)c1,inactive,
CC(C)CC(=O)CC(C)CC(C)C (stereo not drawn),inactive,
CCC(C)=NO,inactive,
O=[N+]([O-])c1cc(S(=O)(=O)Nc2ccccc2)ccc1Nc1ccccc1,inactive,9.74 µM (active)
COC(=O)/C=C\C(=O)OC,inactive,
CCCCC(CC)COC(=O)C=Cc1ccc(OC)cc1 (stereo not drawn),,32 µM (active) and 14.8 µM (active)
CN(C)CCC(c1ccc(Cl)cc1)c1ccccn1 (stereo not drawn),inactive,
COc1cc(CNC(=O)CCCC/C=C/C(C)C)ccc1O,inactive,
CC(C)C1OCCN1CCOC(=O)NCCCCCCNC(=O)OCCN1CCOC1C(C)C (stereo not drawn),inactive,
COc1ccc(C(=O)c2ccccc2O)c(O)c1,inactive,
COc1ccccc1Oc1c(NS(=O)(=O)c2ccc(C(C)(C)C)cc2)nc(-c2ncccn2)nc1OCCO,inactive,
CCCCCCC(O)CCCCCCCCCCC(=O)OC (stereo not drawn),inactive,
CC[N+](CC)(CC(=O)Nc1c(C)cccc1C)Cc1ccccc1,inactive,
C1CN(CCOCCN2CCOCC2)CCO1,inactive,
Cc1cc(-n2nc3ccc(Cl)cc3n2)c(O)c(C(C)(C)C)c1,inactive,
CC[N+](CC)(CC(=O)Nc1c(C)cccc1C)Cc1ccccc1 (tested in a mixture with another compound),inactive,
CCCCCCCCCC/C=C/C1CC(=O)OC1=O (stereo not drawn),inactive,
CN(C)c1ccc(C(c2ccccc2)c2ccc(N(C)C)cc2)cc1,,8.45 µM (active)
Sc1nc2ccccc2s1,inactive,
CCCCCCCCCCCCCCCCCC[N+](C)(C)C,,5 µM (active)
CCC[Si](OC(C)=O)(OC(C)=O)OC(C)=O,inactive,
